The supplement of paper PMC8866396
± gives the standard deviation of the averaged measurements.

Experiments:
[1] = test system: IL-6-GFP PC-9GR; assay: cell viability (CCK-8 OD) relative to DMSO control (fraction of control); higher = more viable cells; conditions: compound concentration: 10 uM; treatment time: 48 h
Summary of the method: (§1)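 Each well's viability is its CCK-8 optical density divided by that of the vehicle control well. The cells, PC-9 and PC-9GR lung cancer lines overexpressing IL-6-GFP from a lentiviral construct, were seeded at 3000 cells/well in 96-well plates and exposed for 48 h to each compound of a purchased 510-compound library at a final 10 μM, in two independent replicates.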

[2] = test system: IL-6-GFP PC-9; assay: as above; conditions: compound concentration: 10 uM; treatment time: 48 h
Summary of the method: as §1

CCC(Nc1ncnc2[nH]cnc12)c1nc2cccc(F)c2c(=O)n1-c1ccccc1 (stereo not given) [Idelalisib (CAL-101, GS-1101)]
cell viability [1]: 1.27 ± 0.14 | cell viability [2]: 0.858 ± 0.15

CC1CC2C3CCC4=CC(=O)C=CC4(C)C3(F)C(O)CC2(C)C1(O)C(=O)COP(=O)([O-])[O-].[Na+].[Na+] (stereo not given) [Dexamethasone Sodium Phosphate]
cell viability [1]: 1.22 ± 0.16 | cell viability [2]: 0.831 ± 0.039

CC(C)(O)c1ccccc1CCC(SCC1(CC(=O)O)CC1)c1cccc(/C=C/c2ccc3ccc(Cl)cc3n2)c1 (stereo not given) [Montelukast]
cell viability [1]: 1.11 ± 0.26 | cell viability [2]: 0.934 ± 0.32

CN(Cc1cnc2nc(N)nc(N)c2n1)c1ccc(C(=O)NC(CCC(=O)O)C(=O)O)cc1 (stereo not given) [Methotrexate]
cell viability [1]: 0.638 ± 0.078 | cell viability [2]: 0.54 ± 0.15

Cc1ccc(Nc2nccc(N(C)c3ccc4c(C)n(C)nc4c3)n2)cc1S(N)(=O)=O.Cl
cell viability [1]: 0.886 ± 0.13 | cell viability [2]: 0.532 ± 0.1

O=c1ccc2cc3ccoc3cc2o1 [Psoralen]
cell viability [1]: 0.808 ± 0.11 | cell viability [2]: 1.13 ± 0.057

CC(C(=O)O)c1ccc2c(c1)CC(=O)c1ccccc1S2 (stereo not given) [Zaltoprofen]
cell viability [1]: 0.953 ± 0.054 | cell viability [2]: 0.542 ± 0.067

CCC1(O)CC2CN(CCc3c([nH]c4ccccc34)C(C(=O)OC)(c3cc4c(cc3OC)N(C=O)C3C(O)(C(=O)OC)C(OC(C)=O)C5(CC)C=CCN6CCC43C65)C2)C1.O=S(=O)(O)O (stereo not given) [Vincristine sulfate]
cell viability [1]: 0.587 ± 0.086 | cell viability [2]: 0.553 ± 0.11

Cc1nc(Nc2ncc(C(=O)Nc3c(C)cccc3Cl)s2)cc(N2CCN(CCO)CC2)n1.O [Dasatinib Monohydrate]
cell viability [1]: 0.687 ± 0.054 | cell viability [2]: 0.488 ± 0.059

NC(CCC(=O)NC(CS)C(=O)NCC(=O)O)C(=O)O (stereo not given) [Glutathione]
cell viability [1]: 1.06 ± 0.11 | cell viability [2]: 1.1 ± 0.15

O=C([O-])c1cc(N=Nc2ccc(O)c(C(=O)[O-])c2)ccc1O.[Na+].[Na+] [Olsalazine Sodium]
cell viability [1]: 1.12 ± 0.053 | cell viability [2]: 1.25 ± 0.062

O=c1[nH]cc(F)c(=O)[nH]1 [Fluorouracil (5-Fluoracil, 5-FU)]
cell viability [1]: 0.731 ± 0.011 | cell viability [2]: 0.537 ± 0.12

CCc1ccc(Cc2ccc3c(c2)C2(OC3)OC(CO)C(O)C(O)C2O)cc1.O (stereo not given) [Tofogliflozin(CSG 452)]
cell viability [1]: 0.92 ± 0.21 | cell viability [2]: 1.02 ± 0.25

COc1cc2ncnc(Nc3ccc(F)c(Cl)c3)c2cc1OCCCN1CCOCC1.Cl [Gefitinib hydrochloride]
cell viability [1]: 0.91868 ± 0.00075 | cell viability [2]: 0.6584 ± 0.0058

CCOC(=O)C(CCc1ccccc1)NC1CSC(c2cccs2)CN(CC(=O)O)C1=O (stereo not given) [Temocapril]
cell viability [1]: 0.726 ± 0.078 | cell viability [2]: 1.14 ± 0.099

COc1cc(C2c3cc4c(cc3C(OC3OC5COC(c6cccs6)OC5C(O)C3O)C3COC(=O)C23)OCO4)cc(OC)c1O (stereo not given) [Teniposide]
cell viability [1]: 0.0642 ± 0.047 | cell viability [2]: 0.121 ± 0.035

CCCCC1(COC(=O)CCC(=O)O)C(=O)N(c2ccccc2)N(c2ccccc2)C1=O [Suxibuzone]
cell viability [1]: 0.768 ± 0.21 | cell viability [2]: 1.07 ± 0.21

Cc1ccc(-c2cc(C(F)(F)F)nn2-c2ccc(S(N)(=O)=O)cc2)cc1 [Celecoxib]
cell viability [1]: 1.13 ± 0.057 | cell viability [2]: 1.09 ± 0.051

CCC(C)(Oc1ccc(C2(c3ccc(OC(C)(CC)C(=O)O)cc3)CCCCC2)cc1)C(=O)O (stereo not given) [Clinofibrate]
cell viability [1]: 1.17 ± 0.14 | cell viability [2]: 1.23 ± 0.42

Nc1nc(=S)c2[nH]cnc2[nH]1 [Thioguanine]
cell viability [1]: 1.37 ± 0.42 | cell viability [2]: 1.2 ± 0.061

CC(Oc1cc(-c2cnn(C3CCNCC3)c2)cnc1N)c1c(Cl)ccc(F)c1Cl (stereo not given)
cell viability [1]: 0.43 ± 0.21 | cell viability [2]: 0.529 ± 0.15

CNNCc1ccc(C(=O)NC(C)C)cc1.Cl [Procarbazine HCl]
cell viability [1]: 1.02 ± 0.16 | cell viability [2]: 1.17 ± 0.042

CCC1(O)C(=O)OCc2c1cc1n(c2=O)Cc2cc3cc(O)ccc3nc2-1 [(S)-10-Hydroxycamptothecin]
cell viability [1]: 0.466 ± 0.076 | cell viability [2]: 0.433 ± 0.032

CC1CC2C3CCC4=CC(=O)C=CC4(C)C3C(=O)CC2(C)C1(O)C(=O)CO (stereo not given) [Meprednisone]
cell viability [1]: 1.25 ± 0.14 | cell viability [2]: 1.46 ± 0.35

CC(C)Cc1ccc(C(C)C(=O)O)cc1.NCCCCC(N)C(=O)O (stereo not given) [Ibuprofen Lysine]
cell viability [1]: 1.28 ± 0.21 | cell viability [2]: 1.25 ± 0.29

COc1ccc2c(c1)c(CC(=O)O)c(C)n2C(=O)c1ccc(Cl)cc1 [Indomethacin]
cell viability [1]: 0.478 ± 0.33 | cell viability [2]: 1.03 ± 0.027

Oc1ccc(/C=C/c2cc(O)cc(O)c2)cc1 [Resveratrol]
cell viability [1]: 1.38 ± 0.065 | cell viability [2]: 1.37 ± 0.064

Cc1ccc(S(=O)(=O)O)cc1.NC(=O)c1cccc2cn(-c3ccc(C4CCCNC4)cc3)nc12 (stereo not given) [Niraparib (MK-4827) tosylate]
cell viability [1]: 0.764 ± 0.096 | cell viability [2]: 0.916 ± 0.22

CCCCC1C(=O)N(c2ccccc2)N(c2ccccc2)C1=O [Phenylbutazone]
cell viability [1]: 1.34 ± 0.094 | cell viability [2]: 1.25 ± 0.053

C=CCC1/C=C(\C)CC(C)CC(OC)C2OC(O)(C(=O)C(=O)N3CCCCC3C(=O)OC(/C(C)=C/C3CCC(O)C(OC)C3)C(C)C(O)CC1=O)C(C)CC2OC (stereo not given) [Tacrolimus (FK506)]
cell viability [1]: 1.14 ± 0.079 | cell viability [2]: 1.34 ± 0.11

Cc1oncc1C(=O)Nc1ccc(C(F)(F)F)cc1 [Leflunomide]
cell viability [1]: 1.1 ± 0.067 | cell viability [2]: 0.683 ± 0.21

COc1cc(C2Oc3cc(C4Oc5cc(O)cc(O)c5C(=O)C4O)ccc3OC2CO)ccc1O (stereo not given) [Silibinin]
cell viability [1]: 1.36 ± 0.07 | cell viability [2]: 1.15 ± 0.099

Nc1nc(CC(=O)Nc2ccc(CCNCC(O)c3ccccc3)cc2)cs1 (stereo not given) [Mirabegron]
cell viability [1]: 1.09 ± 0.19 | cell viability [2]: 0.791 ± 0.035

Cl.NC1=NCC2c3ccccc3Cc3ccccc3N12 (stereo not given) [Epinastine HCl]
cell viability [1]: 0.9943 ± 0.0026 | cell viability [2]: 1.22 ± 0.014

COc1cc2c3cc1Oc1c(OC)c(OC)cc4c1C(Cc1ccc(O)c(c1)Oc1ccc(cc1)CC3N(C)CC2)N(C)CC4 (stereo not given) [Berbamine]
cell viability [1]: 0.891 ± 0.25 | cell viability [2]: 1.08 ± 0.14

Cc1cnc(C(=O)NC2CCCCC/C=C\C3CC3(C(=O)NS(=O)(=O)C3CC3)NC(=O)C3CC(Oc4nc5ccccc5c5ccccc45)CN3C2=O)cn1 (stereo not given) [Paritaprevir (ABT-450)]
cell viability [1]: 0.779 ± 0.2 | cell viability [2]: 0.874 ± 0.28

CCCCC(=O)OC1(C(=O)CO)C(C)CC2C3CCC4=CC(=O)C=CC4(C)C3(F)C(O)CC21C (stereo not given) [Betamethasone Valerate]
cell viability [1]: 1.11 ± 0.14 | cell viability [2]: 0.804 ± 0.026

CC1CC2C3CCC4=CC(=O)C=CC4(C)C3(Cl)C(O)CC2(C)C1(OC(=O)c1ccco1)C(=O)CCl (stereo not given) [Mometasone furoate]
cell viability [1]: 1.12 ± 0.11 | cell viability [2]: 0.93 ± 0.076

COc1cc2nccc(Oc3ccc(NC(=O)Nc4cc(C)on4)c(Cl)c3)c2cc1OC [Tivozanib (AV-951)]
cell viability [1]: 0.792 ± 0.15 | cell viability [2]: 0.353 ± 0.036

COc1cc2ncnc(Nc3ccc(F)c(Cl)c3)c2cc1OCCCN1CCOCC1 [Gefitinib (ZD1839)]
cell viability [1]: 0.9 ± 0.06 | cell viability [2]: 0.664 ± 0.061

NCCNc1ccc(NCCN)c2c1C(=O)c1ccncc1C2=O.O=C(O)/C=C\C(=O)O.O=C(O)/C=C\C(=O)O [Pixantrone Maleate]
cell viability [1]: 0.168 ± 0.39 | cell viability [2]: 0.3518 ± 0.00067

CN1C(C(=O)Nc2ccccn2)=C(O)c2ccccc2S1(=O)=O [Piroxicam]
cell viability [1]: 1.21 ± 0.047 | cell viability [2]: 1.09 ± 0.12

N.N.O=C([O-])C1(C(=O)[O-])CCC1.[Pt+2] [Carboplatin]
cell viability [1]: 1.19 ± 0.012 | cell viability [2]: 1.12 ± 0.074

CN1CCN(C(c2ccccc2)c2ccccc2)CC1.Cl.Cl [Cyclizine 2HCl]
cell viability [1]: 1.06 ± 0.31 | cell viability [2]: 0.972 ± 0.038

OCc1ccccc1OC1OC(CO)C(O)C(O)C1O (stereo not given) [Salicin]
cell viability [1]: 1.49 ± 0.23 | cell viability [2]: 1.2 ± 0.097

CC(C)(C)c1ccc(C(=O)CCCN2CCC(OC(c3ccccc3)c3ccccc3)CC2)cc1 [Ebastine]
cell viability [1]: 0.62 ± 0.3 | cell viability [2]: 0.628 ± 0.031

OCC1OC(OCC2OC(O)C(O)C(OC3OC(CO)C(O)C(OC4OC(CO)C(O)C(OC5OC(COC6OC(CO)C(O)C(O)C6O)C(O)C(OC6OC(CO)C(O)C(O)C6O)C5O)C4O)C3O)C2O)C(O)C(O)C1O (stereo not given) [Lentinan]
cell viability [1]: 0.121 ± 0.32 | cell viability [2]: 1.276 ± 0.0043

C=CC(=O)Nc1cc(Nc2nccc(-c3cn(C)c4ccccc34)n2)c(OC)cc1N(C)CCN(C)C [Osimertinib (AZD9291)]
cell viability [1]: 0.225 ± 0.073 | cell viability [2]: 0.372 ± 0.059

CN(C)C/C=C/C(=O)Nc1cc2c(Nc3ccc(F)c(Cl)c3)ncnc2cc1OC1CCOC1 (stereo not given) [Afatinib (BIBW2992)]
cell viability [1]: 0.542 ± 0.058 | cell viability [2]: 0.294 ± 0.038

CNC(=O)c1ccccc1Sc1ccc2c(/C=C/c3ccccn3)n[nH]c2c1 [Axitinib]
cell viability [1]: 0.712 ± 0.0072 | cell viability [2]: 0.532 ± 0.05

CCC(C(=O)O)c1ccc(N2Cc3ccccc3C2=O)cc1 (stereo not given) [Indobufen]
cell viability [1]: 0.908 ± 0.059 | cell viability [2]: 1.11 ± 0.049

CC#CCn1c(N2CCCC(N)C2)nc2c1c(=O)n(Cc1nc(C)c3ccccc3n1)c(=O)n2C (stereo not given) [Linagliptin]
cell viability [1]: 0.849 ± 0.11 | cell viability [2]: 0.883 ± 0.22

Cl.Clc1ccc(CCCOCCCN2CCCCC2)cc1 [Pitolisant hydrochloride]
cell viability [1]: 0.916 ± 0.11 | cell viability [2]: 1.13 ± 0.28

NC(CO)(CO)CO [Trometamol]
cell viability [1]: 0.932 ± 0.18 | cell viability [2]: 1.09 ± 0.061

CCCCCCCCc1ccc(CCC(N)(CO)CO)cc1 [Fingolimod]
cell viability [1]: 0.513 ± 0.18 | cell viability [2]: 0.924 ± 0.37

CCCS(=O)(=O)Nc1ccc(F)c(C(=O)c2c[nH]c3ncc(-c4ccc(Cl)cc4)cc23)c1F [Vemurafenib (PLX4032, RG7204)]
cell viability [1]: 1.06 ± 0.1 | cell viability [2]: 1.05 ± 0.15

Cn1c(=O)cc(N2CCCC(N)C2)n(Cc2cc(F)ccc2C#N)c1=O.O=C(O)CCC(=O)O (stereo not given) [Trelagliptin succinate]
cell viability [1]: 0.825 ± 0.15 | cell viability [2]: 1.07 ± 0.15

CN(C)CCOC(c1ccc(Cl)cc1)c1ccccn1.O=C(O)/C=C\C(=O)O (stereo not given) [CarbinoxaMine Maleate]
cell viability [1]: 1.2 ± 0.26 | cell viability [2]: 1.07 ± 0.066

O=C([O-])Cc1ccccc1Nc1c(Cl)cccc1Cl.[Na+] [Diclofenac Sodium]
cell viability [1]: 1.3 ± 0.039 | cell viability [2]: 1.09 ± 0.084

CC1(C(=O)O)CCC2(C)CCC3(C)C(=CC(=O)C4C5(C)CCC(OC6OC(C(=O)O)C(O)C(O)C6OC6OC(C(=O)O)C(O)C(O)C6O)C(C)(C)C5CCC43C)C2C1 (stereo not given) [Glycyrrhizin (Glycyrrhizic Acid)]
cell viability [1]: 1.47 ± 0.11 | cell viability [2]: 1.29 ± 0.022
